Source: PubChem BioAssay
USP30 inh: inhibitors of human USP30 deubiquitinase; actives 5.3% (n = 47,000); AID 1645860, 2021; purified USP30, Ub-rhodamine cleavage fluorescence; Ubiquitin carboxyl-terminal hydrolase 30 (Homo sapiens), Q70CQ3; inhibition, % at 25 µM
USP10 inh: inhibitors of human USP10 deubiquitinase. purified USP10, Ub-rhodamine fluorescence, 60 min. inhibition, % at 20 µM. actives 1.1% (n = 47,000)
USP28 block: inhibitors of human USP28 deubiquitinase. Ubiquitin carboxyl-terminal hydrolase 28 (Homo sapiens), Q96RU2. purified USP28, Ub-rhodamine cleavage fluorescence, 30 min. inhibition, % at 25 µM. actives 3% (n = 47,000). AID 1645857, 2021
USP17 block: inhibitors of human USP17 deubiquitinase; Ubiquitin carboxyl-terminal hydrolase 17-like protein 5 (Homo sapiens), A8MUK1; purified USP17, Ub-rhodamine cleavage fluorescence, 3 h; inhibition, % at 50 µM; actives 6.5% (n = 47,000); AID 1645855, 2021
OTUD3 block: inhibitors of human OTUD3 deubiquitinase; OTU domain-containing protein 3 (Homo sapiens), Q5T2D3; purified OTUD3, Ub-rhodamine fluorescence, 2 h; inhibition, % at 25 µM; actives 0.7% (n = 47,000)
Target sequence (Q5T2D3 whole entry, looked up, the tested form may be a part): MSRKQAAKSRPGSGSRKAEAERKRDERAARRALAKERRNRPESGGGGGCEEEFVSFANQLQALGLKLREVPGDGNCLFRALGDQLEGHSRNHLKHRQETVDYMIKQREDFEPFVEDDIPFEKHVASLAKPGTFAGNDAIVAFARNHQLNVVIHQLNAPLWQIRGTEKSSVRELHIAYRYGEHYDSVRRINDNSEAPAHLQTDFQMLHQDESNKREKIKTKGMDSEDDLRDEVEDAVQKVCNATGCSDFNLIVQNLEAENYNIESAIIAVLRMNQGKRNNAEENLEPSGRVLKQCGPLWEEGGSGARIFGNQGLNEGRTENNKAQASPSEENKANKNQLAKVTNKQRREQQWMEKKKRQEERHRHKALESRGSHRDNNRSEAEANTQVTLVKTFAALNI
USP8 block: inhibitors of human USP8 deubiquitinase; Ubiquitin carboxyl-terminal hydrolase 8 (Homo sapiens), P40818; purified USP8, Ub-rhodamine cleavage fluorescence, 30 min; inhibition, % at 20 µM; actives 4.2% (n = 47,000); AID 1645853, 2021
Active calls of the source: *; / = no result shown. Only some compounds are listed: those with a hit (about 13% of all), similar ones and a draw of the others. Cut-off read from the data, not from the text of the source: active = inhibition above about 30%; inactive = the rest.

SMILES	USP30 inh	USP10 inh	USP28 block	USP17 block	OTUD3 block	USP8 block
O=C(Nc1ccccc1)N1CCCC2(CCCN2Cc2ccc(Cl)cc2)C1 (centres undefined)	-40.6	-4.0	-16.4	-19.6	-6.4	-2.7
COc1ccc(S(=O)(=O)N2CCC(C)CC2)cc1-c1noc(C)n1	10.8	-1.6	3.2	2.2	1.4	-4.7
CN(C1CCCCC1)S(=O)(=O)N1CCCC(C(=O)NC2CCN(Cc3ccccc3)CC2)C1 (centres undefined)	7.0	-2.6	2.1	-4.2	9.9	8.6
O=C(Cc1ccccc1C(=O)O)Nc1cccc2ccccc12	-116.8	-5.6	-23.1	25.8	-10.6	71.4*
C[C@]12C(=O)N(Cc3ccco3)CC(=O)N1CC(c1ccc(Br)cc1)c1c2[nH]c2ccccc12 (some centres undefined)	-53.1	-1.1	6.9	34.0*	1.3	-14.6
O=C(Nc1cccc(Br)c1)c1cc(-c2cccnc2)n[nH]1	70.9*	37.1*	42.6*	7.6	20.4	98.0*
O=C1O/C(=C(/C(=O)O)c2ccccc2)C(O)=C1c1ccccc1	-67.8	-5.9	9.3	6.3	17.9	-149.6
Cc1noc(-c2ccccc2NC(=O)c2ccc(Cl)c(Cl)c2)n1	18.7	5.7	3.0	6.4	9.8	9.9
CNc1nc(C2CCCCN2C(C)=O)nc2c1CN(C(=O)c1ccccc1)CC2 (centres undefined)	-19.2	2.0	-11.5	-8.4	-7.2	-0.6
CCc1cccc(NC(=O)CSC2=NS(=O)(=O)c3ccccc3N2CC)c1	23.8	2.8	16.0	-2.5	11.2	-25.2
Cc1c(S(=O)(=O)N2CCCC2)cc(C(=O)Nc2ccccc2)n1C	8.7	9.0	23.8	45.6*	-1.4	0.4
Cc1cc(=O)c2c(O)oc(O)c3c(O)cc(=O)c1c32	-117.9	-0.1	9.0	68.3*	-1.7	30.9*
CS(=O)(=O)c1ccc(C(=O)N(CCc2ccccc2)C2CCN(CCCc3ccccc3)CC2)cc1	-31.4	-4.0	0.1	-10.4	-4.8	-18.3
CCN1CCC2(CN(c3ncccn3)CC23CCN(C(=O)Cc2ccccc2)CC3)C1=O (centres undefined)	-16.9	-4.1	-13.9	-24.8	-13.8	-63.3
COc1ccc(CNC(=O)Cn2c(=O)c3c(ncn3C3CCCC3)n(Cc3ccccc3)c2=O)cc1	-5.1	-6.7	3.5	42.8*	11.2	28.3
Cc1ccc2nc(-c3cccc(NC(=O)C(C)C)c3)[nH]c2c1	20.7	1.4	26.3	49.2*	2.5	64.9*
O=c1ccc(-c2noc(Cc3cccc(C(F)(F)F)c3)n2)c[nH]1	-157.9	-3.8	47.9*	-28.3	-31.1	-160.8
Cc1nc2c(c3c1[nH]c1ccccc13)C(=O)CC(C)(C)C2	-128.0	-4.7	-65.2	-57.2	-41.2	-32.0
Fc1ccc(-c2noc([C@@H]3CCCN3Cc3ccccn3)n2)nc1	-105.2	-6.1	-29.4	-38.1	-28.6	11.5
O=C(COC(=O)C1CCCCC1)Nc1ccc(Oc2ccccc2)cc1	28.3	11.6	11.1	31.4*	25.4	11.1
CN1C(=O)COc2ccccc2CCCC[C@@H]2[C@H]1CCCN2C(=O)c1n[nH]c2c1CCC2	30.8*	0.6	12.0	6.4	5.7	9.5
CC(C)Cc1nc2oc3c(N(C)CCO)ncnc3c2c2c1CCC2	90.8*	-1.1	40.5*	-1.8	10.0	-0.3
Cc1ccc(NC(=O)Cn2cccc2-c2nnc(C3CC3)o2)cc1C	0.6	-0.1	-1.7	-1.0	-4.3	0.0
COc1cccc(OC)c1C(=O)Nc1cccc(N2CCCCC2=O)c1	-6.3	-1.0	-2.1	-0.8	-0.6	0.1
COc1cccc(OCC(=O)Nc2ccc3c(c2)CCC(=O)N3Cc2ccccc2)c1	11.5	8.5	34.9*	20.4	9.1	7.9
CC1OC2CC(O)C1(O)C1=C2C(O)=C(C(N)=O)C(=N)C1=O (centres undefined)	-22.6	35.8*	59.8*	62.5*	51.0*	38.7*
